Laboratory results: the supplement of paper PMC10849652
Targets with a hit are over-represented here; the source holds about 7,900 in all. About 0.6% of all pairs of compound and target were hits.

How the values were obtained:
Assay in all cases: log2 fold change, soluble protein after heating vs DMSO (PISA); higher = thermal stabilisation; K562 cells, 10 uM, 30 min; active = over 0.2 and 3.5 SD of the protein, either way, in both replicates (recomputed)
[1] = compound: C1=CC=C(C=C1)[C@H](COC2=CC3=C(C=C2)NC(=O)N3)NC(=O)C4=CC=CN(C4=O)CC5=CC(=C(C=C5)F)F
Procedure, shortened: (§1)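 Values are thermal stability changes relative to control samples and are taken from duplicates. They are stated as log2 fold changes. Before quantification by TMTpro 16plex LC-MS/MS with equalised channel sums, K562 cells at 2×10^6 cells/mL were treated with 10 μM compound for 30 min, heated in aliquots for 3 min across 48°C-58°C, pooled, extracted in PBS with 0.5% NP-40 at 4°C, and centrifuged at 21,000xg for 90 min to give the soluble supernatant.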

[2] = compound: CC1=C(SC2=C1C(=N[C@H](C3=NN=C(N32)C)CC(=O)N)C4=CC=C(C=C4)Cl)C
Procedure, shortened: as §1

[3] = compound: CC1=C2C(=CC=C1)N=C(N(C2=O)C3=CC=CC=C3C)CN4C=NC5=C(N=CN=C54)N
Procedure, shortened: as §1

[4] = compound: Cc1sc2c(c1C)C(c1ccc(Cl)cc1)=N[C@@H](CC(=O)OC(C)(C)C)c1nnc(C)n1-2
Procedure, shortened: as §1

[5] = compound: c1ccc([C@@H]2C[C@H]2NC2CCNCC2)cc1
Procedure, shortened: as §1

Measured: log2 fold change

MUL1 (UniProt Q969V5)
UniProt Q969V5, sequence (Q969V5 whole entry, looked up): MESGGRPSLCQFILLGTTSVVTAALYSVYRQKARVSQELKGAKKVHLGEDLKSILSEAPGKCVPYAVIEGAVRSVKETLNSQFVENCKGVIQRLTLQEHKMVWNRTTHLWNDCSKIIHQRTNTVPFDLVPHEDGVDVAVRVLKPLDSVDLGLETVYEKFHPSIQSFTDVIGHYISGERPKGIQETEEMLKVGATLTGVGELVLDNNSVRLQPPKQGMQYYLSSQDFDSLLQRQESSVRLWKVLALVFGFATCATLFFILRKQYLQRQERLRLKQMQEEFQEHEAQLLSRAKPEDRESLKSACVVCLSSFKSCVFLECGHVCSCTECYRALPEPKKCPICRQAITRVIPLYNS
inactive: [1] -0.002 | [2] 0.006 | [3] 0.044 | [4] -0.107 | [5] 0.02

MOV10 (UniProt Q9HCE1)
UniProt Q9HCE1, sequence (Q9HCE1 whole entry, looked up): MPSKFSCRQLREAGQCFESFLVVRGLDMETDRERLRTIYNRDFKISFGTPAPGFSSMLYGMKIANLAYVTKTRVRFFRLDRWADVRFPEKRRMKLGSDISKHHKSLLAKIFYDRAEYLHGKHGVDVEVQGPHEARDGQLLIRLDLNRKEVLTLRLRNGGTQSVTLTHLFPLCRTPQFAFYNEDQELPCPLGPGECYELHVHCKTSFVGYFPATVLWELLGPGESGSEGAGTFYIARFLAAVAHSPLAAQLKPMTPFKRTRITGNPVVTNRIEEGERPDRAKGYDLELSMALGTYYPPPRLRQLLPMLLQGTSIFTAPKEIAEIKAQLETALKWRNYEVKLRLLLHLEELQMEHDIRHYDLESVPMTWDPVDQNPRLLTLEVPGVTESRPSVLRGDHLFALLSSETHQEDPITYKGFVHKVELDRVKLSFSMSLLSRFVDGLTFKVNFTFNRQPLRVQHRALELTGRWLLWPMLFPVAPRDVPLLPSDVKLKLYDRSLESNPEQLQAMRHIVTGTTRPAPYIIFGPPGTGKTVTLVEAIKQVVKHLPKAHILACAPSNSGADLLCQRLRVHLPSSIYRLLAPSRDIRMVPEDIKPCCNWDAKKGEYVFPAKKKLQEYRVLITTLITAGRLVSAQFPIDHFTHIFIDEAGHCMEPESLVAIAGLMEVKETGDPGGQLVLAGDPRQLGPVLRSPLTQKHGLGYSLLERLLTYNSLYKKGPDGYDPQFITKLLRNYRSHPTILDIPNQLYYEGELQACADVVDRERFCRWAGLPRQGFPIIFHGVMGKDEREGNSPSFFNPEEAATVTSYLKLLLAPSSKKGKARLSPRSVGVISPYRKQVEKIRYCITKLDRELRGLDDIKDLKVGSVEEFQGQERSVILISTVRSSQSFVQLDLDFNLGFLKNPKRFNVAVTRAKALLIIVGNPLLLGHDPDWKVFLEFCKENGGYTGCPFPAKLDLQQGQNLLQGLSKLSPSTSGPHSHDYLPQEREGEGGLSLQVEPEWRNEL
inactive: [1] 0.067 | [2] -0.095 | [3] -0.095 | [4] 0.145 | [5] 0.057

MTMR14 (UniProt Q8NCE2)
inactive: [1] 0.03 | [2] 0.047 | [3] 0.156 | [4] -0.011 | [5] 0.069

NDUFA12 (UniProt Q9UI09)
inactive: [1] -0.046 | [2] 0.126 | [3] 0.145 | [4] -0.086 | [5] -0.051

NAT14 (UniProt Q8WUY8)
inactive: [1] -0.059 | [2] 0.055 | [3] -0.087 | [4] 0.043 | [5] -0.047

NUCKS1 (UniProt Q9H1E3)
UniProt Q9H1E3, sequence (Q9H1E3 whole entry, looked up): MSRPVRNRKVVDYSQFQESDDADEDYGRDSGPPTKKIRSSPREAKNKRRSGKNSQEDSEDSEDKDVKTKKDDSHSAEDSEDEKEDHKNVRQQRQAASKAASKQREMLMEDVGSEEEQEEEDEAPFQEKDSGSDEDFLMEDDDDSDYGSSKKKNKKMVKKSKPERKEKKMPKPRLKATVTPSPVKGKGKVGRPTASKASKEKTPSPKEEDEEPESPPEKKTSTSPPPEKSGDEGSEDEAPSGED
inactive: [1] 0.044 | [2] -0.053 | [3] 0.032 | [4] -0.029 | [5] -0.007

MTHFD1, A0A384N5Y3
inactive: [1] -0.063 | [2] 0.138 | [3] -0.022 | [4] -0.002 | [5] -0.113

MYH11 isoform 2 (UniProt P35749)
UniProt P35749, sequence (P35749 whole entry, looked up): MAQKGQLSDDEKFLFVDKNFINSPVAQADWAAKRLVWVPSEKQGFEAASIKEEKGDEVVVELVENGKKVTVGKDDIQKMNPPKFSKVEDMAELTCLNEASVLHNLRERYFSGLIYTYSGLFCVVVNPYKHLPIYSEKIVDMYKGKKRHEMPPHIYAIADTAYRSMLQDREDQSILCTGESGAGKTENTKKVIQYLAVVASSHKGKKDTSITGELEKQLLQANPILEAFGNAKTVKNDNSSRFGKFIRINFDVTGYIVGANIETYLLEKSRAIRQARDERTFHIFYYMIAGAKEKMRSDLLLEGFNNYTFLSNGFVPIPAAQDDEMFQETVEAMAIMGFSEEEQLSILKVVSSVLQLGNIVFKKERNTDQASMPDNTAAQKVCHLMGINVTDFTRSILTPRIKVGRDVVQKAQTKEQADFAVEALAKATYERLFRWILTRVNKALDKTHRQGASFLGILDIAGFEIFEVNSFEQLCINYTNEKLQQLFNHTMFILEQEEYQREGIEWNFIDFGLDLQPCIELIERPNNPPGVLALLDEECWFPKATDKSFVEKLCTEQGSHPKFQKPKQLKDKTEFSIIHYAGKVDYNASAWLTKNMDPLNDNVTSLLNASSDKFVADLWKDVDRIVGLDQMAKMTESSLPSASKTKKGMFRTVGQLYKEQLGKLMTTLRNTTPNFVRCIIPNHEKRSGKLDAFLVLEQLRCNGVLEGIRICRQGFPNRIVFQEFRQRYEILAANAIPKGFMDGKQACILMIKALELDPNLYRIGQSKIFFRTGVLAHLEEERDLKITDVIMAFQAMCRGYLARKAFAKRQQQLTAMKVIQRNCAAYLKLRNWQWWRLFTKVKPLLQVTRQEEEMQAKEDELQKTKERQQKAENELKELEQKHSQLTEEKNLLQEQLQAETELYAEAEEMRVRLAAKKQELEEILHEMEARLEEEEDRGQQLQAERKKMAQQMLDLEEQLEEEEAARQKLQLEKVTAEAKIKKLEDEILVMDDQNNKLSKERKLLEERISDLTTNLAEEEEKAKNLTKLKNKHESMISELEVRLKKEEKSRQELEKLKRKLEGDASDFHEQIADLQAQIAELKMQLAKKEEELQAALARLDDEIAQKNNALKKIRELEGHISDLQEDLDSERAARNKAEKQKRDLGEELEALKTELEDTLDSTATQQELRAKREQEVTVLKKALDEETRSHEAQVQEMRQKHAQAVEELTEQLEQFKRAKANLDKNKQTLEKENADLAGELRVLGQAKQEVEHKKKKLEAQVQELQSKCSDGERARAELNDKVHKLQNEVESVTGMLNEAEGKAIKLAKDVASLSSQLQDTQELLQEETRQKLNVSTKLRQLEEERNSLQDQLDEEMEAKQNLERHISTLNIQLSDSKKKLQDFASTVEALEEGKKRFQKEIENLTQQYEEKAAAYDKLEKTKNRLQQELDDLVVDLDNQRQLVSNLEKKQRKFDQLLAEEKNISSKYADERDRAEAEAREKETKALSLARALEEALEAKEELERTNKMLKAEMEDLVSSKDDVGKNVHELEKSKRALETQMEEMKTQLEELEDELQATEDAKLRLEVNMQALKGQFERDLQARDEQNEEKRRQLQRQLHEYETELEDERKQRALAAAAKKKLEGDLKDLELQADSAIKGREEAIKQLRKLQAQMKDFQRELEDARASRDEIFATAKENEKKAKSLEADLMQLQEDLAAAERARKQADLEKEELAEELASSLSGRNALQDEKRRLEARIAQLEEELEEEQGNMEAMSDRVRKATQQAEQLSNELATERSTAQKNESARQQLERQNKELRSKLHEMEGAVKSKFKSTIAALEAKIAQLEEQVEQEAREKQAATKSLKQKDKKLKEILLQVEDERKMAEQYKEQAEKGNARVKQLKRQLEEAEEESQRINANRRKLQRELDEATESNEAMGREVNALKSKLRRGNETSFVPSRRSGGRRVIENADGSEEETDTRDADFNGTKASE
inactive: [1] 0.011 | [2] 0.024 | [3] -0.071 | [4] -0.026 | [5] -0.036

NKAP (UniProt Q8N5F7)
inactive: [1] -0.013 | [2] 0.148 | [3] 0.049 | [4] 0.078 | [5] 0.171

NFATC2 (UniProt Q13469)
inactive: [1] -0.063 | [2] 0.097 | [3] 0.077 | [4] 0.023 | [5] 0.021

MXRA7 (UniProt P84157)
inactive: [1] 0.008 | [2] 0.167 | [3] 0.293 | [4] 0.002 | [5] 0.024

NIPSNAP2 (UniProt O75323)
inactive: [1] -0.038 | [2] 0.008 | [3] 0.036 | [4] -0.019 | [5] -0.051

NANS (UniProt Q9NR45)
inactive: [1] -0.031 | [2] 0.065 | [3] 0.071 | [4] -0.015 | [5] -0.024

OPA1 isoform 2 (UniProt O60313)
inactive: [1] -0.054 | [2] 0.028 | [3] 0.021 | [4] -0.03 | [5] -0.037

NMD3 (UniProt Q96D46)
inactive: [1] -0.046 | [2] 0.049 | [3] 0.01 | [4] -0.02 | [5] -0.11

MRPS26 (UniProt Q9BYN8)
inactive: [1] -0.075 | [2] 0.061 | [3] -0.012 | [4] -0.009 | [5] 0.013

NA isoform 3 (UniProt Q4G0T1)
inactive: [1] 0.161 | [2] -0.017 | [3] 0.026 | [4] 0.024 | [5] -0.126

MRPS6 (UniProt P82932)
inactive: [1] -0.084 | [2] 0.012 | [3] 0.052 | [4] 0.052 | [5] -0.022

ORC5 (UniProt O43913)
inactive: [1] -0.081 | [2] 0.02 | [3] 0.144 | [4] -0.016 | [5] -0.044

NAA11 (UniProt Q9BSU3)
UniProt Q9BSU3, sequence (Q9BSU3 whole entry, looked up): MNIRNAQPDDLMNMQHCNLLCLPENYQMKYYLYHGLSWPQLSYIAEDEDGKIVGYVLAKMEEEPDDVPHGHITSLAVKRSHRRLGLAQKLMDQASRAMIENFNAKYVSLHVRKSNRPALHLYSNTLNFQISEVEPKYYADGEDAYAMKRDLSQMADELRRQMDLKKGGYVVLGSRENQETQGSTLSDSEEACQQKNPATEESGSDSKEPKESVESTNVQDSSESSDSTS
inactive: [1] 0.009 | [2] 0.042 | [3] 0.049 | [4] -0.12 | [5] -0.049

OSBP (UniProt P22059)
inactive: [1] 0.015 | [2] 0.084 | [3] 0.076 | [4] -0.002 | [5] 0.031

MOB3B (UniProt Q86TA1)
UniProt Q86TA1, sequence (Q86TA1 whole entry, looked up): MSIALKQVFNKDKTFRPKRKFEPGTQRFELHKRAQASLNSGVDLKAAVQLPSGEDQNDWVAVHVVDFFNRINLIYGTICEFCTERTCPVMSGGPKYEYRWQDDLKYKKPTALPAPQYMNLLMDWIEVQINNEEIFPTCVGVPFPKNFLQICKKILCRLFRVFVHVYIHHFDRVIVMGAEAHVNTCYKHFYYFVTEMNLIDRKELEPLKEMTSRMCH
inactive: [1] 0 | [2] 0.029 | [3] 0.178 | [4] 0.041 | [5] -0.088

MMS19 isoform 8 (UniProt Q96T76)
UniProt Q96T76, sequence (Q96T76 whole entry, looked up): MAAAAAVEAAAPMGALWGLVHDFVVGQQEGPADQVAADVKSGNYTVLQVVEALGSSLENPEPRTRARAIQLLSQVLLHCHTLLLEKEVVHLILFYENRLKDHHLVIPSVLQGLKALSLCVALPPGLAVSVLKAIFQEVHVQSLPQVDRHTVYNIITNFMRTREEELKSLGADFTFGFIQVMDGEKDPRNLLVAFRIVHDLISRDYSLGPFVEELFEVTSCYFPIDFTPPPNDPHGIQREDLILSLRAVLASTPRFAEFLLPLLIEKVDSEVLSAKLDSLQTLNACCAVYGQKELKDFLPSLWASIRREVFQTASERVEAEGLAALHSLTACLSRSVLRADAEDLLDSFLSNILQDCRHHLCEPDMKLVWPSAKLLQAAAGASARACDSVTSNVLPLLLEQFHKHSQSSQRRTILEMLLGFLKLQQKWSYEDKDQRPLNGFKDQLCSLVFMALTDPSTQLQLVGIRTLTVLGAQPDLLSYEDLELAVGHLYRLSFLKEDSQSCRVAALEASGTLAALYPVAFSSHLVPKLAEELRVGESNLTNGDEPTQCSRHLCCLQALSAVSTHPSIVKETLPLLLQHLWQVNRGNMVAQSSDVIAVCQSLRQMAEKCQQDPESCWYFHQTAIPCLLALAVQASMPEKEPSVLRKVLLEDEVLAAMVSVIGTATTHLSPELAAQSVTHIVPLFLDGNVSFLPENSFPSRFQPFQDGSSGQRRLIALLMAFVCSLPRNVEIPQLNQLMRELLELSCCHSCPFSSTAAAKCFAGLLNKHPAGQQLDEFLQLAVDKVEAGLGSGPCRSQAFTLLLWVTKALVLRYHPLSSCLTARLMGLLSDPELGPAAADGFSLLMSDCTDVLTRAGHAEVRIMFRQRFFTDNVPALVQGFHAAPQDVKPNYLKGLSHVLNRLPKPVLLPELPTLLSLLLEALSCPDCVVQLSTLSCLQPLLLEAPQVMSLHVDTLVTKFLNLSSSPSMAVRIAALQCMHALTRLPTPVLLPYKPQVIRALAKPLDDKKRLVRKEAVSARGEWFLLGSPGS
inactive: [1] -0.034 | [2] -0.001 | [3] 0.133 | [4] 0.002 | [5] -0.003

MSH2 (UniProt P43246)
inactive: [1] -0.041 | [2] 0.051 | [3] 0.105 | [4] -0.037 | [5] 0.01
